CHRM1 antagonist: blocks human M1 muscarinic receptor. inhibition, % at 3 µM. AID 588852. P11229. 360,000 tested, 1.3% active. CHO-K1 hM1, Fluo-8 calcium fluorescence, ACh EC80 antagonist;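 active = percent inhibition above its own plate's cutoff, namely the mean of that plate's compound wells plus 3 SD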;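 also: peak over basal fluorescence ratio during 140 s after agonist addition; 0% = ACh EC80 plus DMSO and 100% = DMSO alone without agonist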
Target sequence (P11229 whole entry, looked up): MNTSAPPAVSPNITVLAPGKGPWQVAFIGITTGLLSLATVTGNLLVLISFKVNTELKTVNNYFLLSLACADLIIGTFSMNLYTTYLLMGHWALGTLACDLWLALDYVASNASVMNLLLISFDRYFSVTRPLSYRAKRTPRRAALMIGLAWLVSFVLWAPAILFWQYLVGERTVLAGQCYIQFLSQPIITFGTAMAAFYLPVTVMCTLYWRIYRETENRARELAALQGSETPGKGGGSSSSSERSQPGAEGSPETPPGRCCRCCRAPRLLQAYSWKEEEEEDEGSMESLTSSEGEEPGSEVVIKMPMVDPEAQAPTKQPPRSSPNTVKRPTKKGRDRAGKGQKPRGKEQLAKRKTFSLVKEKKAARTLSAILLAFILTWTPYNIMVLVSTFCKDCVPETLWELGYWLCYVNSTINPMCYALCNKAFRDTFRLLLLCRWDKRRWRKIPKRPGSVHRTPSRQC
M1 ag parental: nonselective activator or artifact in parental CHO-K1 cells | activation, % at 3 µM | Fluo-8 calcium fluorescence; scaled to maximal ATP response, vehicle zero | 360,000 tested, 0.48% active; in the data active = activation above about 15%;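 also: untransfected CHO-K1 host cells lacking M1 receptor as counterscreen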
M1 PAM parental: M1 PAM counterscreen hit in parental CHO-K1 cells; ATP EC20, Fluo-8 calcium fluorescence; 0% at ATP EC20, 100% at ATP max; activation, % at 3 µM; 360,000 tested, 0.02% active; AID 602247;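 active = activation above the run cutoff, the mean activation of all test compounds plus 3 SD, cut at about 40% in these data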;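 also: peak over basal fluorescence ratio in a 140 s read after ATP addition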
M1 ag: agonists of human M1 muscarinic receptor; P11229; CHO-K1 hM1, Fluo-8 calcium fluorescence, agonist mode; 0% DMSO, 100% acetylcholine EC100; activation, % at 3 µM; 360,000 tested, 0.33% active; AID 588814;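 active = activation above the run's mean compound activation plus 3 SD, cut at about 16% in these data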;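 also: peak over basal fluorescence ratio within a 140 s kinetic read after compound addition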
CHO-K1 Ca antag: nonselective inhibitor or artifact in parental CHO-K1 cells; 360,000 tested, 0.6% active; ATP-induced calcium, Fluo-8 fluorescence; inhibition, % at 3 µM;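 active = inhibition above a per-plate cutoff, the plate's mean sample inhibition plus 3 SD, cut at about 24% in these data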;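 also: 0% = DMSO plus EC80 ATP and 100% = DMSO alone without ATP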
CHRM1 PAM: positive allosteric modulators of human M1 muscarinic receptor; P11229; CHO-K1 hM1, Fluo-8 calcium fluorescence, ACh EC20; 0% = ACh EC20, 100% = maximal ACh; activation, % at 3 µM; 360,000 tested, 0.088% active; in the data active = activation above about 19%, passing the limit was not always enough
Starred values were filed as active, the others as inactive; / = no result given. Rows were chosen to be rich in hits. Some 2.3% of all compounds tested hit in one or more screens of this group.

SMILES | CHRM1 antagonist | M1 ag parental | M1 PAM parental | M1 ag | CHO-K1 Ca antag | CHRM1 PAM
COc1ccc(CN(C)C(=O)/C=C/c2ccc(S(=O)(=O)N3CCCCCC3)cc2)cc1 | 21 | 4 | -16 | -4 | 9 | -12
CCOC(=O)[C@]12CCC=C1N(Cc1cccc3ccccc13)C(=O)[C@H](CC(=O)NCC1CCCCC1)C2 | / | 0 | 9 | / | -12 | /
CC1CCCN(CCC(=O)Nc2ccc3c(c2)CCC3)C1 (centres undefined) | 33* | 0 | 15 | -7 | -9 | -20
COc1cccc(/C=C/C2=CC(C)(C)NC(=S)N2)c1 | -1 | -1 | 3 | -7 | 10 | 2
CCC1=NN(C(=O)COc2ccccc2)C(O)(c2ccc(Br)cc2)C1 (centres undefined) | 0 | 22* | 19 | -6 | 5 | 8
CC[N+](C)(CC)CCOC(=O)C(O)(c1ccccc1)C1CCCCC1 (centres undefined) | 98* | 0 | 9 | -7 | 0 | -26
CC1=C(C(=O)OCCC(C)C)C(c2ccc3c(c2)OCO3)NC(=O)N1 (centres undefined) | 9 | 1 | 1 | -6 | 0 | -5
NC(Cc1ccc(F)cc1)c1csc(Nc2ccc(C(F)(F)F)cn2)n1 (centres undefined) | 5 | 2 | 3 | 9 | 7 | 1
O=C(NCc1ccccc1)C1CC(=O)N(c2ccc(OCC(=O)N3CCOCC3)cc2)C1 (centres undefined) | -11 | 1 | 10 | -4 | -16 | 9
C/C(=N\NC(=S)Nc1cc(S(=O)(=O)N2CCOCC2)ccc1Cl)c1ccccc1F | -8 | 0 | 3 | -3 | 6 | 11
Cc1nc2ccc(NC(=O)CCC3CCCC3)cc2s1 | -5 | 3 | 4 | -3 | -12 | 7
O=C(NS(=O)(=O)Nc1ccccc1)C1=C(N2CCCC2)COC1=O | -13 | 1 | 9 | -2 | -13 | 14
COc1ccccc1CCN1CCCC(CN(C)C(=O)c2ccco2)C1 (centres undefined) | 34 | 0 | 13 | -6 | -13 | -18
CCn1c(SCC(=O)NCc2ccccc2)nc2c(c1=O)SC(C)C2 (centres undefined) | -2 | 0 | -9 | 0 | 32* | 9
O=C(NC(=S)Nc1ccc(Cl)cn1)C(c1ccccc1)c1ccccc1 | 0 | 0 | 0 | -5 | -14 | -3
COc1ccc(OC)c(NC(=O)COC(=O)c2c3c(nc4ccccc24)CCCC3)c1 | 38* | 4 | -2 | -7 | -14 | -19
CCOc1ccc(N2CC(O)(c3cccs3)[N+]3=C2CCCC3)cc1 (centres undefined) | 41* | 1 | 17 | -4 | -7 | -11
Cc1cccc(C)c1Nc1nc2ccccc2o1 | 9 | 0 | -6 | -4 | 25* | -7
O=C(c1ccc2c(c1)OCO2)C1CCCN(Cc2ccc(OC(F)F)cc2)C1 (centres undefined) | 91* | 9 | 4 | 0 | -5 | -24
COc1ccc(-c2oc(NC(=O)CSc3ncn[nH]3)c(C#N)c2-c2ccc(OC)cc2)cc1 | -8 | 0 | 9 | -2 | 0 | 3
Cc1cc(C)n(CC(=O)N2c3ccccc3Sc3ccccc32)n1 | 38* | 1 | -5 | -6 | 11 | -22
COc1ccc(C(=O)C2CCCN(S(=O)(=O)c3ccc(C(C)=O)cc3)C2)c(C)c1 (centres undefined) | 43* | 16* | -9 | 4 | 11 | -19
CC(=O)Nc1ccc(NC(=O)CSc2nnc3ccc(-c4cccnc4)nn23)cc1 | 20* | 0 | -14 | -1 | 4 | -8
CN(C)C1(CNC(=O)C2CCN(S(=O)(=O)c3c(Cl)cccc3Cl)CC2)CCCCC1 | -10 | 1 | -12 | -6 | 2 | -3
Cc1cc(C)c(C#N)c(SCc2nnc(-c3ccccc3)o2)n1 | 24* | 1 | -17 | -7 | 25* | -19
SMILES | CHRM1 antagonist | M1 ag parental | M1 PAM parental | M1 ag | CHO-K1 Ca antag | CHRM1 PAM
CC1CC(=O)Nc2ccccc2N1C(=O)CN1CCN(C=O)CC1 (centres undefined) | -9 | 15* | 21 | -7 | 4 | 11
COc1ccc(/C=N/N=C2/NC(=O)C(CC(=O)O)S2)cc1OS(=O)(=O)c1ccccc1 (centres undefined) | -6 | 0 | 3 | -2 | -8 | 4
CCN(CC)S(=O)(=O)c1cccc(C(=O)N/N=C/c2ccc(O)c(O)c2O)c1 | 6 | 0 | -7 | -6 | 0 | 26*
O=C(CCNC(=O)C1CCN(S(=O)(=O)c2ccc(F)cc2)CC1)NCCc1ccc(Cl)cc1 | 8 | 4 | 0 | -3 | -15 | -3
COc1ccc(CCNC(=O)CCC(=O)c2cccs2)cc1OC | 11 | 0 | -26 | -3 | 28* | -5
CCOC(=O)c1[nH]c(C)c(/C(O)=C2\C(=O)C(=O)N(CCCN(CC)CC)C2c2cccnc2)c1C (centres undefined) | -11 | 1 | 10 | -6 | -5 | 5
Cc1ccc(S(=O)(=O)n2c(N)nc3cc(C)c(C)cc32)cc1 | 20* | 0 | -4 | -11 | -3 | -20
CCCc1cc(=O)oc2cc(C)cc(OC(C)C(=O)NCc3ccncc3)c12 (centres undefined) | 0 | 1 | -10 | -3 | -5 | 0
C#CCN1C(=O)S/C(=C/C=C/c2ccc(N(C)C)cc2)C1=O | 47* | 9 | 3 | 36* | 13 | -18
COc1ccc(S(=O)(=O)/N=C2/NC(=O)/C(=C\c3cc(OC)c(OC)cc3[N+](=O)[O-])S2)cc1 | -19 | 1 | 18 | 0 | -7 | 13
COC(=O)CCC(=O)N1CCOCCOCCOCC1 | -3 | 16* | 23 | -3 | -2 | 1
CC(C)(CNC(=S)NCCc1ccccc1)CNC(=S)NCCc1ccccc1 | 18 | 12 | -10 | -2 | 28* | -10
CCOC(=O)Cc1csc(NC(=O)C(NC(=O)C2CCC(C)CC2)C(C)C)n1 (centres undefined) | -3 | 10 | 2 | -5 | 1 | -5
Cc1ccc(-c2nn(CC(=O)N(C)C)c(=O)c3ccccc23)cc1S(=O)(=O)N(C)C | -50 | 0 | 12 | -3 | -31 | 21*
CCn1cc(/C=N/NS(=O)(=O)c2ccc(OC)cc2)c(C)n1 | -34 | 1 | -8 | 21* | 15 | 14
C=CCNC(=S)N1CCC(C(=O)c2ccc(Cl)cc2)CC1 | -7 | 3 | -19 | 2 | 6 | 0
CCN(C(=O)c1ccc(NC(=O)Cc2ccccc2)cc1)c1ccccc1 | 2 | 16* | -21 | 2 | 10 | 0
NCCCC[C@@H](C(=O)N1CCNCC1)n1cc([C@@H](N)CC(N)=O)nn1 | -9 | 2 | 22 | -2 | -12 | 10
N#CCCn1c(SCC(=O)N2CCN(S(=O)(=O)c3ccccc3)CC2)nc2ccccc21 | 64* | 1 | 9 | -6 | 0 | -22
Cc1ccc(N(CC(=O)NC2CCCCC2)S(=O)(=O)c2cccs2)cc1 | 4 | 1 | -1 | 2 | 23 | 0
O=C(Nc1ccc(Cl)c(Cl)c1)Nc1ccccc1O | 19 | 13 | -9 | 2 | 25* | -7

Screening results: PubChem, The Scripps Research Institute Molecular Screening Center
